One test addresses Albumin (Bos taurus) (UniProt P02769). Description: compounds binding labelled BSA control protein – biochemical, small-molecule microarray, Alexa647 label, 635/667 nm fluorescence, artefact control for SMM control protein annotation, profiling panel (AID 1118).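 Further: score merges 667 nm emission intensity and signal-to-noise per printed compound spot.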 The conditions noted are these: BSA-A647 binding, fluorescence 635 nm, higher = more signal.
Test [1] in a line: probe aXIP binding to arrayed compounds – biochemical, NeuroSMM set, 635/667 nm fluorescence, primary screen (AID 1119).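 Further: probe is the protein aXip251-270 applied at 1 µg/mL to compound-printed slides; binding of probe to printed compounds measured as 667 nm fluorescence plus signal to noise.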 The following applies: small-molecule microarray, higher = more signal, called active from +8 up or from −8 down.
The nature of test [2]: probe aNOTCH3 binding on compound microarray – biochemical, small-molecule microarray, 635/667 nm fluorescence, primary screen (AID 1120).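 Further: probe is a biotin-tagged antibody raised against NOTCH3 rather than NOTCH3 protein; score merges spot fluorescence near 667 nm with spot signal to noise.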 The conditions noted are these: higher = more signal.
A short description of test [3]: probe aNOTCH2 binding on compound microarray – biochemical, small-molecule microarray, 635/667 nm fluorescence, primary screen (AID 1121).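 Further: score merges feature fluorescence read at 667 nm with its signal to noise.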 The following applies: higher = more signal.
The target in test [4] is Carbonic anhydrase 2 (Homo sapiens) (UniProt P00918). Description: compounds binding carbonic anhydrase 2 – biochemical, small-molecule microarray, Alexa647-labelled CAII, profiling panel (AID 1122). The following applies: CAII-A647 binding fluorescence, higher = more signal.
The nature of test [5]: COS7 lysate on small-molecule microarray, probe aHis, 635 nm (AID 1123).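 Further: z-score combines 667nm fluorescence intensity with signal-to-noise per printed compound spot.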 The following applies: COS7 cell lysate, fluorescence, higher = more signal.
Test [6] in a line: probe aLAP1 signal on lysate-treated microarray – cell lysate, small-molecule microarray, COS7 lysate, primary screen (AID 1124).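 Further: lysate comes from COS7 cells expressing LAP1 and is applied at 0.3 µg/mL; score merges spot fluorescence near 667 nm with signal-to-noise over triplicate slides.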 The conditions noted are these: probe aLAP1, fluorescence, higher = more signal.
For another test, the system named is Sam68 (KHDRBS1). Description: compounds binding KHDRBS1 protein – biochemical, small-molecule microarray, 635 nm fluorescence, primary screen (AID 1125).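 Further: score merges 667 nm channel intensity with signal to noise over triplicate slides.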 The following applies: higher = more signal.
For test [7], the system named is Chordin-like protein 2 (CHRDL2). The test can be described thus: compounds binding chordin-like 2 – biochemical, small-molecule microarray, 635 nm fluorescence, primary screen (AID 1126).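 Further: printed compound slides probed with Chrdl2 protein at 4 µg/mL for 1 h at 4 C; score merges 667 nm emission intensity with signal to noise over three replicate slides.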 The conditions noted are these: fluorescence 635 nm, higher = more signal.
Test [8] addresses Concanavalin-A (Canavalia ensiformis) (UniProt P02866). Description: compounds binding concanavalin A lectin – biochemical, small-molecule microarray, Alexa647 label, 635 nm, artefact control for SMM control protein annotation, primary screen (AID 1127).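 Further: z combines 667 nm emission intensity with signal-to-noise across three replicate slides.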 The following applies: ConA-A647 binding fluorescence, higher = more signal.
The nature of test [9]: compounds binding Alexa647 anti-His antibody – biochemical, small-molecule microarray, 635 nm fluorescence, artefact control for SMM control protein annotation, primary screen (AID 1128).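 Further: score merges feature fluorescence with signal-to-noise for each printed compound spot.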 The following applies: higher = more signal.
The test system of test [10] is Human papillomavirus type 1a E7 protein (residues 1-88). Description: HPV1a E7 small-molecule binders, primary screen, biochemical, small-molecule microarray, residues 1-88, 635 nm (AID 1129). The following applies: small-molecule microarray binding, fluorescence 635 nm; higher = more signal.
Test [11] has as its target Focal adhesion kinase 1 (Homo sapiens) (UniProt Q05397). The test can be described thus: PTK2 protein binding on printed compound slides – biochemical, small-molecule microarray, 635/667 nm fluorescence, BSA, DTT, primary screen (AID 1130).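 Further: composite of spot emission at 667 nm and signal to noise over triplicate slides.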 The following applies: 635 nm fluorescence, higher = more signal.
Test [12] deals with Fibrinogen (Alexa647-labelled). Description: Alexa647-fibrinogen binding to printed small molecules – biochemical, small-molecule microarray, 635/667 nm fluorescence, artefact control for SMM control-protein annotation, profiling panel (AID 1131).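 Further: z-score merges 667 nm fluorescence with per-spot signal-to-noise over triplicate slides.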 The conditions noted are these: fibrinogen-A647 binding fluorescence, higher = more signal.
Test [13] addresses Follistatin (Homo sapiens) (UniProt P19883). The test can be described thus: FST protein binding to printed compounds – biochemical, small-molecule microarray, 635/667 nm fluorescence, primary screen (AID 1132). The following applies: 635 nm fluorescence, higher = more signal.
In test [14] the target is Fibroblast growth factor 2 (Homo sapiens) (UniProt P09038). Description: basic fibroblast growth factor binding to printed compounds – biochemical, small-molecule microarray, 635/667 nm fluorescence, primary screen (AID 1133). The conditions noted are these: FGF2, fluorescence 635/667, higher = more signal.
Sequence of Fibroblast growth factor 2 (Homo sapiens) (P09038 whole entry, looked up): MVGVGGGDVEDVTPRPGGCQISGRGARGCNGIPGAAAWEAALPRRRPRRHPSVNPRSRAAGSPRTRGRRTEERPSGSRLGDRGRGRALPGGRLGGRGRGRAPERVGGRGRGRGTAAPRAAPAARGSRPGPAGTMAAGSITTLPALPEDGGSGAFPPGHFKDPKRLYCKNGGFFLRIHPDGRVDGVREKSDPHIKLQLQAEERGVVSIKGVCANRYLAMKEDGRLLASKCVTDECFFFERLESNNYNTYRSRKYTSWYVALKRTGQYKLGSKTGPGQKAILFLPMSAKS
Test [15] can be described thus: JC-1 mitochondrial potential readout, lung cancer cells – cell-based, A549, JC-1 fluorescence, basal, 24 h, 100 nL, profiling panel (AID 1138).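 Further: A549 lung adenocarcinoma cells under basal conditions with no added stimulus; test concentration not given here.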 The conditions noted are these: higher = more signal.
A further test relates to Lefty1. The test can be described thus: Lefty1 protein binding to printed compounds – biochemical, small-molecule microarray, 635/667 nm fluorescence, primary screen (AID 1139). The conditions noted are these: fluorescence 635/667, higher = more signal.
The test system of test [16] is wheat germ agglutinin (Triticum aestivum), Alexa647-labelled. The test can be described thus: Alexa647-WGA lectin binding to printed small molecules – biochemical, small-molecule microarray, 635/667 nm fluorescence, artefact control for SMM control-protein annotation, profiling panel (AID 1140).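 Further: score merges 667 nm feature emission with signal to noise over triplicate slides.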 The conditions noted are these: WGA-A647 binding, 635 nm fluorescence, higher = more signal.

In test [17] the target is Luciferin 4-monooxygenase (Photinus pyralis) (UniProt P08659). The test can be described thus: inhibition of purified Photinus pyralis luciferase – biochemical, luminescence, purified enzyme, 2006 set, primary screen (AID 1141).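 Further: cell-free assay with purified firefly luciferase at 100 ng per well in PBS; test concentration not given here.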 The following applies: purified firefly luciferase, SteadyGlo luminescence, 30 min; higher = more signal, called active from +8 up or from −8 down.
Sequence of Luciferin 4-monooxygenase (Photinus pyralis) (P08659 whole entry, looked up): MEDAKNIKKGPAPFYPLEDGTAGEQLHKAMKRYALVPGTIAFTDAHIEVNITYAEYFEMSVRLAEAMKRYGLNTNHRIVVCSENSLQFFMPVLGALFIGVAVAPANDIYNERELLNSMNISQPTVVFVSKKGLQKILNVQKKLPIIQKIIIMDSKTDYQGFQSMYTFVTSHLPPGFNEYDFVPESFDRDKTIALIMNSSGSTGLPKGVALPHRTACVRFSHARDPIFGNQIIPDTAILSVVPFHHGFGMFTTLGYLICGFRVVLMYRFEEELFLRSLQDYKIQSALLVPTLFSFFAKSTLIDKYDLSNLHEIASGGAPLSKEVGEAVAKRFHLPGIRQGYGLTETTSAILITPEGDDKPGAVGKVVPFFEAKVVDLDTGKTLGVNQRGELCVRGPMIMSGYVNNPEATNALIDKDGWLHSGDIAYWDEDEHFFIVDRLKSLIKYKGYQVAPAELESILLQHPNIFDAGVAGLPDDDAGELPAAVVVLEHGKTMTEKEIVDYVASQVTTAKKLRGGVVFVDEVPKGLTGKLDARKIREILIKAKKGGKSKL

Each structure is given as a SMILES string. Calls of active or inactive are those of the source.

Sequence of Follistatin (Homo sapiens) (P19883 whole entry, looked up): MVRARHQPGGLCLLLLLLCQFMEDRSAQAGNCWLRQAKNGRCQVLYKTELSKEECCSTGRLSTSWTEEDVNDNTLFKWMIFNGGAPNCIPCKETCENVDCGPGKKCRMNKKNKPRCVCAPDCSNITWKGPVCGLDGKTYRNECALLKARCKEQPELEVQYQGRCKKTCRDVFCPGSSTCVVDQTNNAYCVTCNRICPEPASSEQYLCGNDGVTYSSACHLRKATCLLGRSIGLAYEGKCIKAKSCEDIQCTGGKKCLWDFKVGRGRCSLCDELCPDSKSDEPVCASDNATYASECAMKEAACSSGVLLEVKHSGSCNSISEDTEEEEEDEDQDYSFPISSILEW
Sequence of Albumin (Bos taurus) (P02769 whole entry, looked up): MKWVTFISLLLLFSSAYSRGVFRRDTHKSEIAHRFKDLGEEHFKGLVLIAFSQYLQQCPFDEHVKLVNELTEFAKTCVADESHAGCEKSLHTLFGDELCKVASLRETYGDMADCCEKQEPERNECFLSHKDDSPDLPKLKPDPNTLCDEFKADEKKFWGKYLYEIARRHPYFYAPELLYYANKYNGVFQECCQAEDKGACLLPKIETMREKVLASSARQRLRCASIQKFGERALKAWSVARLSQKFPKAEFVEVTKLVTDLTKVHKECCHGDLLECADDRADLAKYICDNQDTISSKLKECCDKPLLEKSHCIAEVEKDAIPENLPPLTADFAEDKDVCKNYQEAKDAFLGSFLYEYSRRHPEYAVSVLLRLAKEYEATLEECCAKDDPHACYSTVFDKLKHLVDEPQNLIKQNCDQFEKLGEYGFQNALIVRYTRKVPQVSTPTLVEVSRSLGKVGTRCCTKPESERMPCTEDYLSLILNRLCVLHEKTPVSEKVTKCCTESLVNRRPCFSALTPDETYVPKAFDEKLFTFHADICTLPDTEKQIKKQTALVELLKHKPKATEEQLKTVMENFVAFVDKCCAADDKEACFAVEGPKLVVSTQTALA
Sequence of Concanavalin-A (Canavalia ensiformis) (P02866 whole entry, looked up): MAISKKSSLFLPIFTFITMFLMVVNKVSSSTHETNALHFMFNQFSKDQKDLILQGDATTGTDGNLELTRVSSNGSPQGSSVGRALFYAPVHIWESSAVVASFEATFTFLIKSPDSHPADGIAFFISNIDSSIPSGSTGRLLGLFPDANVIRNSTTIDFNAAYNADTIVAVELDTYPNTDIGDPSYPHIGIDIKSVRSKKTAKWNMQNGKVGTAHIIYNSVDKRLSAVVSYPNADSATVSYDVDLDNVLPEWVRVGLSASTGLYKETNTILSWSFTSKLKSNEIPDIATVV
Sequence of Focal adhesion kinase 1 (Homo sapiens) (Q05397 whole entry, looked up): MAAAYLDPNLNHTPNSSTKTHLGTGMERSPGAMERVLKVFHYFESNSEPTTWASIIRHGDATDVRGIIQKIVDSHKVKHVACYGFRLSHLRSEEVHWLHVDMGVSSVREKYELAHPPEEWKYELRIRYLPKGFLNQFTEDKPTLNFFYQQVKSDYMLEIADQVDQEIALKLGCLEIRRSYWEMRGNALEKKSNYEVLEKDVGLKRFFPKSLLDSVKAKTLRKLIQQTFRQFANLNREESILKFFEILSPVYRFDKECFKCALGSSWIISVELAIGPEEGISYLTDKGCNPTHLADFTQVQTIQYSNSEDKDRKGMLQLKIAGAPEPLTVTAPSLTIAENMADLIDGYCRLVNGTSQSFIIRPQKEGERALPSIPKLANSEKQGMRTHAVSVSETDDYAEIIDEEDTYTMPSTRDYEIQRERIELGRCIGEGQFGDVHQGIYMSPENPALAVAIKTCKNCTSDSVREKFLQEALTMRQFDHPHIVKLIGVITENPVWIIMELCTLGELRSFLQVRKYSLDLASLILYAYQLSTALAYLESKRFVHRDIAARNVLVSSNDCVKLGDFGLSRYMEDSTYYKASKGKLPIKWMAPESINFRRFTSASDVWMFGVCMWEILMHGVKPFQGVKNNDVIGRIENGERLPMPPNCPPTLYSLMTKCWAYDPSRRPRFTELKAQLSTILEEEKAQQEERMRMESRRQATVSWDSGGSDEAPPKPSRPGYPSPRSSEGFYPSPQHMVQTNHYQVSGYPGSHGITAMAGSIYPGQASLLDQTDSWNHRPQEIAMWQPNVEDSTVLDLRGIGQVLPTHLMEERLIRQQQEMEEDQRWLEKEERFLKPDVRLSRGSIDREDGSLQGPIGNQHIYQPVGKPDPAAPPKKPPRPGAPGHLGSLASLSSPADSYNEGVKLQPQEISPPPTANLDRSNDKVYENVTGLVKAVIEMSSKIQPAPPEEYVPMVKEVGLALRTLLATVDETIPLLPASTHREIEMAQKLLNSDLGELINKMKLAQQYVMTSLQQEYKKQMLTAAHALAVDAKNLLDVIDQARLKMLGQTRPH

On to `O=C1C2C=CC(C(O)C3CCCCC3)N(Nc3ccccc3F)C2C(=O)N1c1ccccc1` (stereo not given), for which the composite z-score with Albumin (Bos taurus) stood at 0.97; in test [2] it was 0.457; in test [3] it was 0.252; in test [4], 0.244; in test [5] it was 2.71; in [6], 1. In addition, the composite z-score in the test with Sam68 (KHDRBS1) worked out at 1.31; in [7] it was 0.426; in test [8], 1.2; in [9], 1.87; in [10], 1.23; in test [11] it was 1.76. Also, the composite z-score in test [12] was 1.01; in [13], 1.17; in test [14], -0.494; in the test with Lefty1, 0.168; in [16] it was 0.682. For the same molecule, the composite Z-score in test [1] was 0.485 (inactive). In addition, the results for the z-score in [15] and in test [17] were -0.791 and -1.02 (inactive), respectively.
As to `COC(=O)[C@@]1(Cc2ccc(F)cc2)[C@H]2c3cc(C(=O)N4CCCC4)n(CCSCCO)c3C[C@H]2CN1C(=O)c1ccccc1`, the composite z-score with Albumin (Bos taurus) turned out to be 0.855; in test [2], 0.241; in [3], 0.231; in [4] it was 0.839; in [5], 3.25; in [6], 0.258. Besides, the composite z-score was 0.644 in the test on Sam68 (KHDRBS1); -0.562 in test [7]; 0.532 in test [8]; 0.163 in test [9]; 0.767 in test [10]; 1.11 in [11]. Further, the composite z-score is 0.982 in test [12]; -0.16 in test [13]; -0.79 in [14]; -0.973 in the test on Lefty1; 0.679 in [16]. Also, in test [1], the composite Z-score is -0.338 (inactive). Besides, the z-score in [15] was 0.281; in [17] it was 0.5 (inactive).
For the molecule `C=C(COC)C(=O)CC[C@H](OC(C)=O)c1ccccc1OCCO`, the composite z-score with Albumin (Bos taurus) was -1.63; in test [2] it was -0.0343; in test [3] it was -0.115; in [4], 0.662; in [5], 0.0092; in test [6], -0.325. Besides, the composite z-score in the test on Sam68 (KHDRBS1) is 0.176; in test [7], -0.0471; in test [8] it was -0.153; in test [9], 0.342; in test [10], -0.538; in test [11], 0.253. Besides, the composite z-score was -0.674 in [12]; 1.26 in test [13]; 1.73 in [14]; 1.13 with Lefty1; -0.368 in test [16]. The composite Z-score in test [1] is -0.743 (inactive). Further, the z-score was 0.0429 in test [15] and -1.61 (inactive) in [17].
Regarding `CN(C)CCCC[C@@H]1NC(=O)[C@H]2C[C@@H](C(=O)NCCCCCCNC(=O)CS)[C@@H](c3cccc(OCCO)c3)N2C1=O`, the composite z-score in the test with Albumin (Bos taurus) was 0.105; in [2], -0.195; in test [3] it was -0.105; in test [4] it was 0.249; in [5], 1.01; in test [6], 0.586. Besides, the composite z-score with Sam68 (KHDRBS1) was 0.378; in test [7], -0.0352; in [8], 0.847; in test [9] it was 1.17; in test [10], 0.593; in test [11] it was 0.292. Also, the composite z-score in [12] was 0.511; in [13], 0.52; in [14], 1; in the test on Lefty1, -0.673; in test [16] it was -0.115. For the same molecule, the composite Z-score in test [1] is 0.333 (inactive). For the same molecule, the z-score in test [15] was 0.115; in test [17], 0.117 (inactive).
Consider `[N-]=[N+]=NCc1ccccc1C[C@@]1(C(=O)NCCN2CCOCC2)N=C(c2ccc(OCCCO)cc2)O[C@@H]1c1ccccc1`, for which the composite z-score was 0.818 with Albumin (Bos taurus); 0.307 in [2]; -0.106 in test [3]; 0.655 in test [4]; 2.77 in test [5]; 0.136 in test [6]. In addition, the composite z-score in the test on Sam68 (KHDRBS1) was 1.19; in test [7], -0.879; in [8], 0.944; in test [9], 1.42; in [10] it was 1.18; in test [11] it was 0.444. In addition, the composite z-score in test [12] is 0.947; in [13], 1.23; in test [14] it was -0.426; in the test with Lefty1 it was 0.573; in [16], 0.639. Besides, the composite Z-score in [1] is 1.03 (inactive). Also, the z-score in test [15] was 1.44; in test [17], -1.04 (inactive).
For the molecule `O=C1O[C@@H](c2ccccc2)[C@@H](c2ccccc2)N2[C@@H](c3ccccc3OCCO)[C@]3(C(=O)Nc4ccc(C#CC5(O)CCCCCC5)cc43)[C@@H](C(=O)N3CCCCCCC3)[C@H]12`, the composite z-score with Albumin (Bos taurus) is -0.411; in test [2], 2.33; in test [3], 1.21; in [4], 1.06; in test [5], 5.19; in [6], 1.41. The composite z-score came to 1.33 in the test with Sam68 (KHDRBS1); 1.69 in [7]; 0.93 in test [8]; 2.72 in [9]; 1.27 in test [10]; 4.12 in [11]. For the same molecule, the composite z-score in test [12] worked out at 0.89; in test [13] it was 1.58; in [14], 0.718; in the test with Lefty1 it was 1.99; in test [16], 1.67. Besides, the composite Z-score in test [1] was 9.73 (active). The z-score in test [15] is -1.1; in test [17], -0.37 (inactive).

The record behind these values is PubChem BioAssay.
